Assay results as given in the supplement of paper PMC10849652.
Targets with a hit are over-represented here; the source holds about 8,800 in all. About 0.5% of all pairs of compound and target were hits.

compound: CC(C)(C)Cn1c(N)nc2ccc(-c3[nH]c(C(C)(C)C)nc3-c3ccc(F)cc3)nc21 [ralimetinib]; test: log2 fold change, soluble protein after heating vs DMSO (PISA); higher = thermal stabilisation; K562 lysate, 10 uM; active = over 0.2 and 3.5 SD of the protein, either way, in both replicates (recomputed)
Summary of the method: (§1)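 The values are log-two fold changes in thermal stability compared with solvent controls and come from duplicates. They were obtained by TMTpro 16plex LC-MS/MS, with channel sums equalised, on the supernatant after 21,000xg for 90 min. That supernatant came from crude K562 extract at 1 mg/mL protein treated with 10 μM compound for 30 min, heated for 3 min across 48°C-58°C, pooled and brought to 0.5% NP-40 at 4°C.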

UniProt Q6NUQ1, sequence (Q6NUQ1 whole entry, looked up): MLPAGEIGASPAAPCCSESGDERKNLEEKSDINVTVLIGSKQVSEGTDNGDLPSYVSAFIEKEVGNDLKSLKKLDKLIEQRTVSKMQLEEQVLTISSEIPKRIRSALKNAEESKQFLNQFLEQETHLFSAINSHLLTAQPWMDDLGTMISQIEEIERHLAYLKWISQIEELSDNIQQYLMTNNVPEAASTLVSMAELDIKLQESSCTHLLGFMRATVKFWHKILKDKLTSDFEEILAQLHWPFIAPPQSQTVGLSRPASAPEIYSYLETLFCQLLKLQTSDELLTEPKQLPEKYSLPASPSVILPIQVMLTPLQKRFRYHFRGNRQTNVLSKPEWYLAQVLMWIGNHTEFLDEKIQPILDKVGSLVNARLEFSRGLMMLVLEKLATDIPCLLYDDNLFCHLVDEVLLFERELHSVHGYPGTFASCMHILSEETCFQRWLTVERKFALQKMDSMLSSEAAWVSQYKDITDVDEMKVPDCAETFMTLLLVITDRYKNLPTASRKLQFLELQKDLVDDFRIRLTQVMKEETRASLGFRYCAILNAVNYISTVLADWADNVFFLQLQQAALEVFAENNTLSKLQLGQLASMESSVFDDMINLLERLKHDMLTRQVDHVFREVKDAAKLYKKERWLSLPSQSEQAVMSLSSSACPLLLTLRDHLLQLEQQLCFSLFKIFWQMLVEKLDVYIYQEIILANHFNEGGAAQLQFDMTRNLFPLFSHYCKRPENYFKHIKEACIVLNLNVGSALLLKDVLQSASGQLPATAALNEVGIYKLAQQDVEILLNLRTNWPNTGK
UniProt P23921, sequence (P23921 whole entry, looked up): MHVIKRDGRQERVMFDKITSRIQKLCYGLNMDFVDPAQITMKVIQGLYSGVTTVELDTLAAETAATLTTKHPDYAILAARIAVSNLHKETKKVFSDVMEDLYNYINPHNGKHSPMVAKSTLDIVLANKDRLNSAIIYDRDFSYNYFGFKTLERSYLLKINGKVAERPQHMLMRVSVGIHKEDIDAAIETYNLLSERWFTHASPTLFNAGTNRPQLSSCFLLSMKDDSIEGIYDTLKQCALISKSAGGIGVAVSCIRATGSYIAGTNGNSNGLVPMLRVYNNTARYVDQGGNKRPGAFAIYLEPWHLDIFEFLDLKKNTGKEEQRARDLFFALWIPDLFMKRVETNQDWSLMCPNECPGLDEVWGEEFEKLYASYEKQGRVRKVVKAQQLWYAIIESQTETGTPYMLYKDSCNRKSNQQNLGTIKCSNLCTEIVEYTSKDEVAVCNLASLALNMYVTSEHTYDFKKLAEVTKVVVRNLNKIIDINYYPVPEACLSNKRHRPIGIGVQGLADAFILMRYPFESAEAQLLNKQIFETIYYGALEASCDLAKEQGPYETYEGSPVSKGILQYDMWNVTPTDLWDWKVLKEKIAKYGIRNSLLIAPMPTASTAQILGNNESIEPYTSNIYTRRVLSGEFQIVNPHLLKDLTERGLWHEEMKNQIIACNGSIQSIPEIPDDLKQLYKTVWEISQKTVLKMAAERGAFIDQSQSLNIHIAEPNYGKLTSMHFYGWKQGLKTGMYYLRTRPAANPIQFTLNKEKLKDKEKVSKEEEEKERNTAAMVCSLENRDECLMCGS
UniProt O95248, sequence (O95248 whole entry, looked up): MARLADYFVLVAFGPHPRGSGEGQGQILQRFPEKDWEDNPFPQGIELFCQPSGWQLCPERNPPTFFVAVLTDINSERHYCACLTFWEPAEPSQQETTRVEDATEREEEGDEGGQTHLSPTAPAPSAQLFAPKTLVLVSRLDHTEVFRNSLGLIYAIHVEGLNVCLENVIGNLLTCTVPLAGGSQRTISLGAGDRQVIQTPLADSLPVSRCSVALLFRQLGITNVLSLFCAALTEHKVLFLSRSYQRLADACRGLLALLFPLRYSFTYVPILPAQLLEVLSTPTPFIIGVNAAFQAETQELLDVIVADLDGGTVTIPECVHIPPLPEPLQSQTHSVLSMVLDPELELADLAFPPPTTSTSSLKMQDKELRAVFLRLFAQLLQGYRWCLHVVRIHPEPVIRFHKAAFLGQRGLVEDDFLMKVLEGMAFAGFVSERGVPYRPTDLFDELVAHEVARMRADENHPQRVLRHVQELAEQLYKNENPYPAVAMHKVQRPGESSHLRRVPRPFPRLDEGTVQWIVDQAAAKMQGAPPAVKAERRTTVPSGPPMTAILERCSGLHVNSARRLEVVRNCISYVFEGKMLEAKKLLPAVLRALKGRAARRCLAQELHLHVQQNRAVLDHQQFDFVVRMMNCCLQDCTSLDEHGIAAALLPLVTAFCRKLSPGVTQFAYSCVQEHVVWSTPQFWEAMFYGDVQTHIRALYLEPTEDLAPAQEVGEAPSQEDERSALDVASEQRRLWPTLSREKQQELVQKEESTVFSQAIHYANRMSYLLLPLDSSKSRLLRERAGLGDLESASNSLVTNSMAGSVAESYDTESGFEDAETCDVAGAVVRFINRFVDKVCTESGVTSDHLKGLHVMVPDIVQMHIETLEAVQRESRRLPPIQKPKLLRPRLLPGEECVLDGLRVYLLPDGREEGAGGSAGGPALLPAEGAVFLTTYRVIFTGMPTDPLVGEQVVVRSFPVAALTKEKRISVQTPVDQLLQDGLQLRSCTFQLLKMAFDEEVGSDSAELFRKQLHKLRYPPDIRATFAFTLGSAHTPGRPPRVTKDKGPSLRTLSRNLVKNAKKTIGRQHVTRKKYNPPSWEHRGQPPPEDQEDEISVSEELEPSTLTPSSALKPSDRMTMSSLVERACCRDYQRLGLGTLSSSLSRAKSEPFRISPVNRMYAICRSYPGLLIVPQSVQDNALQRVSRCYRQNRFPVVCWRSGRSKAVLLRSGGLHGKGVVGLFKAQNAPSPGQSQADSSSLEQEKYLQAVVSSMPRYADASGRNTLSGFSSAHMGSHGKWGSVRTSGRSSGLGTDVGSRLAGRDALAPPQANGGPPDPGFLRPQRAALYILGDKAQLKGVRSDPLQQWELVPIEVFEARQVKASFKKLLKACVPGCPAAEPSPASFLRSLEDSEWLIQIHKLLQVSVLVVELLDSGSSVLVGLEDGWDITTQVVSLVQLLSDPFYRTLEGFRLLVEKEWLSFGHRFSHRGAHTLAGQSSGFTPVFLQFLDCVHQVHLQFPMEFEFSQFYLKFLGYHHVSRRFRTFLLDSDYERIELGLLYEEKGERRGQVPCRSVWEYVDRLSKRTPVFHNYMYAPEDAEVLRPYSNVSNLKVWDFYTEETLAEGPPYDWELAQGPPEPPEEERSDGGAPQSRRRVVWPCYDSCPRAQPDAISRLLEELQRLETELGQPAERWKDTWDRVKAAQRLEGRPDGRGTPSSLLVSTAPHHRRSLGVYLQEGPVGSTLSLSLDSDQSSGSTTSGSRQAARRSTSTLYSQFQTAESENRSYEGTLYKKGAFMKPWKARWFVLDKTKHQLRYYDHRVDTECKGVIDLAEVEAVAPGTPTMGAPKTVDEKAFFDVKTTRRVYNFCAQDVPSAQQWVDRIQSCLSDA
UniProt Q4ADV7, sequence (Q4ADV7 whole entry, looked up): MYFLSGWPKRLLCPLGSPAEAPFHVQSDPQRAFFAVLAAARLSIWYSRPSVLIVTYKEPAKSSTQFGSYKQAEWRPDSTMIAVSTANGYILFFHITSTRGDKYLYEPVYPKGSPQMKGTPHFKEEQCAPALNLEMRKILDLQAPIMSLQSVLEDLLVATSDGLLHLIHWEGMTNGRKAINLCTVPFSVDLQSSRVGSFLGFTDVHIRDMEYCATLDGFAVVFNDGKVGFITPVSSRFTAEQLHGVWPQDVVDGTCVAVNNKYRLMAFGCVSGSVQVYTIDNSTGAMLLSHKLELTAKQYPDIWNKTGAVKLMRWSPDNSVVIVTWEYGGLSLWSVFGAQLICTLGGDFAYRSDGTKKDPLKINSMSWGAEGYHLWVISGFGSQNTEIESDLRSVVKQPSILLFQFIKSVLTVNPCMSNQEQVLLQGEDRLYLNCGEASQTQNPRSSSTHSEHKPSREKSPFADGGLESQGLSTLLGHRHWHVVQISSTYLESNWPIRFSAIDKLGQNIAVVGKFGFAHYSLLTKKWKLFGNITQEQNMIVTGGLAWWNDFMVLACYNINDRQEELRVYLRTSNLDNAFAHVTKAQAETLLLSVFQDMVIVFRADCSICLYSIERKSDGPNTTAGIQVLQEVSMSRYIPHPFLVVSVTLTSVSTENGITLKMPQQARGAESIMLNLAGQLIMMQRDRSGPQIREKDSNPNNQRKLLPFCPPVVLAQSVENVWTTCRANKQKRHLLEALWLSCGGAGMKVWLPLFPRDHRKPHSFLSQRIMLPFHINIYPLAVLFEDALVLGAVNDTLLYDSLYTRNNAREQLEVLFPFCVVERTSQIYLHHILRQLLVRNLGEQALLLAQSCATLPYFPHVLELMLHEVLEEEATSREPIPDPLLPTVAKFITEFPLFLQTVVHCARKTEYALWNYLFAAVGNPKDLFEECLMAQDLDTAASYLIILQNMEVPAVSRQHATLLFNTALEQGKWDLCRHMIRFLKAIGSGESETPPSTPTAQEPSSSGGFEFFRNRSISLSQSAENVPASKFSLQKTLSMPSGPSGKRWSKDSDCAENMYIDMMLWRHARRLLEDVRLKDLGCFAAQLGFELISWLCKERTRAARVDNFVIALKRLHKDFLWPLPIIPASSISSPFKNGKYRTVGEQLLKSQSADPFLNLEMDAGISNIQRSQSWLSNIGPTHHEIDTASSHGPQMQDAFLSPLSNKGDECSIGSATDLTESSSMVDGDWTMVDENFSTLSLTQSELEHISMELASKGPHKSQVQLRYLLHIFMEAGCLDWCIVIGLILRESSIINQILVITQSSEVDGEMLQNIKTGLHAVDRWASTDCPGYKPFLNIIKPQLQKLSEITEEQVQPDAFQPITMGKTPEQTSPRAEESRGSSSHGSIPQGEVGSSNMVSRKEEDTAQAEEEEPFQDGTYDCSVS
UniProt Q9Y6B6, sequence (Q9Y6B6 whole entry, looked up): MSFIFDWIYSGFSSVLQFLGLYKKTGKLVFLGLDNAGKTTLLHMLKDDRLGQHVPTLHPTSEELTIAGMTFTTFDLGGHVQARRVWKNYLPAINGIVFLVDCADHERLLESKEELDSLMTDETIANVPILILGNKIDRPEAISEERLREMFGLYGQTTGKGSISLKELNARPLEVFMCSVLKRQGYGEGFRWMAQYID

log2 fold change, inactive:
SERPINI1 (UniProt Q99574) 0.001
SASS6 (UniProt Q6UVJ0) -0.006
RPS6KB1 (UniProt P23443) 0.026
SAMHD1 (UniProt Q9Y3Z3) 0.056
S100A11 (UniProt P31949) -0.009
RTN4IP1 (UniProt Q8WWV3) 0.012
RIOK3 (UniProt O14730) 0.055
RAB6D (UniProt Q53S08) -0.011
RHAG (UniProt Q02094) -0.001
RIPK1 (UniProt Q13546) -0.009
RMC1 (UniProt Q96DM3) 0.03
RAB21 (UniProt Q9UL25) 0.057
RABEPK (UniProt Q7Z6M1) 0.01
SCO1 (UniProt O75880) -0.006
RINT1 (UniProt Q6NUQ1) 0.05
RDH14 (UniProt Q9HBH5) 0.072
RPL31 (UniProt P62899) 0.009
RAF1 isoform 2 (UniProt P04049) 0.054
RDX (UniProt P35241) -0.003
RPS4X (UniProt P62701) 0.009
RIC1 (UniProt Q4ADV7) 0.046
RRM1 (UniProt P23921) 0.005
RNF123 (UniProt Q5XPI4) 0.029
RNF181 (UniProt Q9P0P0) -0.001
RNF213, A0A0A0MTC1 -0.001
RNF168 (UniProt Q8IYW5) 0.004
SAR1B (UniProt Q9Y6B6) 0.045
RFC2 (UniProt P35250) 0.036
SBF1 isoform 4 (UniProt O95248) 0
SERINC3 (UniProt Q13530) 0.01
RPS29 (UniProt P62273) -0.138
RPS26P11 (UniProt Q5JNZ5) 0.008
RFC5 (UniProt P40937) 0.046

compound: CC(C)(O)CC(=O)NCCn1ccc2ncnc(Nc3ccc(Oc4cccc(C(F)(F)F)c4)c(Cl)c3)c21; test: as above
Summary of the method: as §1

log2 fold change, inactive:
SERPINI1 (UniProt Q99574) 0.024
SASS6 (UniProt Q6UVJ0) -0.056
RPS6KB1 (UniProt P23443) 0.007
SAMHD1 (UniProt Q9Y3Z3) -0.004
S100A11 (UniProt P31949) -0.017
RTN4IP1 (UniProt Q8WWV3) 0.028
RIOK3 (UniProt O14730) 0
RAB6D (UniProt Q53S08) -0.087
RHAG (UniProt Q02094) -0.068
RIPK1 (UniProt Q13546) -0.011
RMC1 (UniProt Q96DM3) -0.024
RAB21 (UniProt Q9UL25) -0.02
RABEPK (UniProt Q7Z6M1) -0.006
SCO1 (UniProt O75880) -0.072
RINT1 (UniProt Q6NUQ1) -0.094
RDH14 (UniProt Q9HBH5) 0.089
RPL31 (UniProt P62899) -0.022
RAF1 isoform 2 (UniProt P04049) 0.004
RDX (UniProt P35241) 0.002
RPS4X (UniProt P62701) -0.021
RIC1 (UniProt Q4ADV7) -0.074
RRM1 (UniProt P23921) -0.01
RNF123 (UniProt Q5XPI4) -0.042
RNF181 (UniProt Q9P0P0) -0.006
RNF213, A0A0A0MTC1 -0.014
RNF168 (UniProt Q8IYW5) -0.041
SAR1B (UniProt Q9Y6B6) -0.032
RFC2 (UniProt P35250) 0.044
SBF1 isoform 4 (UniProt O95248) -0.021
SERINC3 (UniProt Q13530) -0.003
RPS29 (UniProt P62273) 0.03
RPS26P11 (UniProt Q5JNZ5) -0.034
RFC5 (UniProt P40937) 0.02

compound: CC(C)C1=C2N=C(C=C(N2N=C1)NCC3=CC=CC=C3)NCCCCCCN; test: as above
Summary of the method: as §1

log2 fold change, inactive:
SERPINI1 (UniProt Q99574) 0.005
SASS6 (UniProt Q6UVJ0) -0.017
RPS6KB1 (UniProt P23443) -0.027
SAMHD1 (UniProt Q9Y3Z3) -0.002
S100A11 (UniProt P31949) -0.02
RTN4IP1 (UniProt Q8WWV3) -0.042
RIOK3 (UniProt O14730) 0.054
RAB6D (UniProt Q53S08) 0.014
RHAG (UniProt Q02094) 0.042
RIPK1 (UniProt Q13546) 0.018
RMC1 (UniProt Q96DM3) -0.001
RAB21 (UniProt Q9UL25) -0.002
RABEPK (UniProt Q7Z6M1) 0.018
SCO1 (UniProt O75880) -0.11
RINT1 (UniProt Q6NUQ1) 0.016
RDH14 (UniProt Q9HBH5) 0.012
RPL31 (UniProt P62899) 0.003
RAF1 isoform 2 (UniProt P04049) 0.065
RDX (UniProt P35241) 0.012
RPS4X (UniProt P62701) 0.022
RIC1 (UniProt Q4ADV7) 0.038
RRM1 (UniProt P23921) 0.022
RNF123 (UniProt Q5XPI4) -0.003
RNF181 (UniProt Q9P0P0) -0.005
RNF213, A0A0A0MTC1 0.007
RNF168 (UniProt Q8IYW5) -0.034
SAR1B (UniProt Q9Y6B6) 0.093
RFC2 (UniProt P35250) -0.002
SBF1 isoform 4 (UniProt O95248) -0.079
SERINC3 (UniProt Q13530) -0.016
RPS29 (UniProt P62273) -0.109
RPS26P11 (UniProt Q5JNZ5) -0.019
RFC5 (UniProt P40937) 0.012
